Screening results deposited in PubChem BioAssay by National Center for Advancing Translational Sciences (NCATS).
Most compounds without a hit are left out; they make up all but 9.2% or so of the library.
Rab9 promoter act: Rab9 promoter activation. Huh7 Rab9 promoter-luciferase reporter, luminescence, 24 h. Potency, µM (series often up to 9.22 µM), inactives show at the top dose activation, negative = inhibition, hits mostly activators. hit rate 2.8% among 320,000. AID 485297; also: % of control where 0% means no effect; nearly all actives have a fitted effect of over 60% in size
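Huh7 cells stably carrying a Rab9 promoter-luciferase reporter, 1500 cells per well in OP-MEM I with 10% FBS, treated with compound 24 hours at 37C. Luciferase activity read by luminescence after 10 minutes with Amplite reagent.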
FLuc counter: inhibits or activates purified firefly luciferase, miR-21 counter-screen | P08659 | purified FLuc, Km substrates, luminescence inhibition | Potency, µM (titrated, usually from 57.5 µM), for the others: at the top dose activity change, negative = inhibition, usual class: inhibitors | hit rate 6.9% among 360,000 | AID 588342;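 also: plate controls were vehicle for no effect and reference inhibitor for full effect; nearly all actives have a fitted effect of over 55% in size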
Target sequence (P08659 whole entry, looked up): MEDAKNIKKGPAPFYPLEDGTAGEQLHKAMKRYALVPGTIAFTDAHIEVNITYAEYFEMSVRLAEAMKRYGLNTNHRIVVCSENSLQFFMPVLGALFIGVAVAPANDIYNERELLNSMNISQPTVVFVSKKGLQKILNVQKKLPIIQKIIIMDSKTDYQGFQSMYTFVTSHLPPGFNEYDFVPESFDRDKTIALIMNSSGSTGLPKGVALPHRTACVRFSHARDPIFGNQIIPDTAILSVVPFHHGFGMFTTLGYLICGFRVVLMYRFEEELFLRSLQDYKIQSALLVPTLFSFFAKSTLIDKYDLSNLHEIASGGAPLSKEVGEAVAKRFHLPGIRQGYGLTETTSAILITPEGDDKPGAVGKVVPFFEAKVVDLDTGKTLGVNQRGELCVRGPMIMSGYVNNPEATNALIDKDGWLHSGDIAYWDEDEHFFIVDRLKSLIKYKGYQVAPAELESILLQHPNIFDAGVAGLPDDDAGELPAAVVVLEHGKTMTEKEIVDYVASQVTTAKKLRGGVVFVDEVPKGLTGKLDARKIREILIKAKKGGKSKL
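Purified P. pyralis luciferase (10nM final) with 10uM D-luciferin and 10uM ATP (Km levels) in 50mM Tris acetate pH 7.5, 10mM Mg acetate, 0.01% Tween-20, 0.05% BSA; qHTS 6-point titration, ~60 µM downward; luminescence read.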
ELG1 genotoxic: genotoxicity induction in ELG1-luciferase HEK293T cells; HEK293T ELG1-luciferase reporter, luminescence, 16 h; hit rate 1.3% among 330,000; AID 504466; Potency, µM (series often up to 46 µM), without a hit: top-dose activity change, positive = activation, most hits filed as activators; also: % of control where 0% means no effect; nearly all actives have a fitted effect of over 60% in size
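Step 1: seed 2,000 HEK293T ELG1-luciferase cells per well. Step 2: add compound or DMSO, incubate 16 hr at 37 °C. Step 3: ONE-Glo, 30 min at room temperature, read luminescence.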
ELG1 DNA repair: ELG1-dependent DNA repair inhibition; HEK293T ELG1-luciferase reporter, luminescence, 16 h; DNA damage induced by 5-fluorouridine; Potency, µM (titrated, usually from 46.1 µM), for inactives: at the top dose activity change, negative = inhibition, usual class: inhibitors; hit rate 2.3% among 330,000; AID 504467; also: % is scaled to controls: 0 for no effect and ±100 for the full control effect; nearly all actives have a fitted effect of over 55% in size
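Cells (2,000 per well) received 5-fluorouridine plus test compound or DMSO and were incubated 16 hr at 37 °C, 5% CO2. Luciferase activity was read by luminescence 30 min after ONE-Glo addition; signal suppression marked inhibition of damage-induced ELG1 function.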
SMN2 splice enh: increases expression of the SMN2 splice variant; Potency, µM (doses to about 46.1 µM), without a hit: at the highest dose activity change, positive = activation, most hits filed as activators; AID 1458; hit rate 2.8% among 210,000; HEK293 SMN2-luciferase splicing reporter, luminescence, 30-36 h; also: % of control where 0% means no effect; nearly all actives have a fitted effect of over 55% in size
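HEK293 cells carry an SMN2 minigene-luciferase reporter in which exon 7 inclusion puts luciferase in frame. Cells were seeded at 2000 cells/well, attached for 10-12 hours, then exposed to compounds for 30-36 hours at 37C before ONE-Glo luminescence.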
NPC1 promoter act: activates the NPC1 promoter; AID 485313; Huh7 NPC1 promoter luciferase reporter, 24 h; hit rate 2.4% among 320,000; Potency, µM (series often up to 9.22 µM), for the others: top-dose activation, most hits filed as activators; also: % of control where 0% means no effect; nearly all actives have a fitted effect of over 60% in size
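Cells: Huh7 expressing luciferase under the NPC1 promoter, 1500/well. Seeded 2 h, compound added, incubated 24 h at 37 °C. Luciferase reagent, 10 min ambient, then luminescence.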
Numbers without * were called inactive. Calls follow the shape of the dose curve; as a rule, active = well fitted curve in the direction sought with a large enough effect; inconclusive = small, poorly fitted or top-dose-only effect, or another doubt; inactive = no such curve, though single readings can be large; an effect the other way counts as inactive or inconclusive. Potency is read from the fitted curve at half-maximal effect.

For CCOC(=O)Cn1nc(/C=C/c2ccc(C(C)C)cc2)ccc1=O the results were Rab9 promoter act 13%, FLuc counter 11µM*, ELG1 genotoxic 1%, ELG1 DNA repair inconclusive, SMN2 splice enh -11% and NPC1 promoter act 22%.
For CC(=O)N1CCN(c2ccc(NC(=O)c3cccc(Cl)c3)cc2)CC1 the results were Rab9 promoter act inconclusive, FLuc counter inconclusive, ELG1 genotoxic inconclusive, ELG1 DNA repair inconclusive and NPC1 promoter act 2.2µM*.
Screening COc1ccc(C2=NN(C(=O)CCC(=O)O)C(c3ccccc3OC)C2)cc1 (stereo not given) returned Rab9 promoter act 0%, FLuc counter -2%, ELG1 genotoxic 5%, ELG1 DNA repair 10% and NPC1 promoter act -3%.
Cc1cc(NC(=O)c2cccc(F)c2)ncc1NC(=O)c1ccco1 was read as Rab9 promoter act 2µM*, FLuc counter 11µM*, ELG1 genotoxic 3.7µM*, ELG1 DNA repair inconclusive, SMN2 splice enh 14µM* and NPC1 promoter act 1.3µM*.
Screening O=C(NC1=NCCS1)c1ccccc1Cl returned Rab9 promoter act 4%, FLuc counter -19%, ELG1 genotoxic 5%, ELG1 DNA repair 15% and NPC1 promoter act 2%.
For CC(=O)Nc1ccc(NC2=CC(=O)c3ccccc3C2=O)cc1 the results were Rab9 promoter act 2µM*, FLuc counter inconclusive, ELG1 genotoxic inconclusive, ELG1 DNA repair inconclusive and NPC1 promoter act inconclusive.
Screening C/C(=N\Nc1nccnc1Cl)c1ccc(O)c(C)c1 returned Rab9 promoter act inconclusive, FLuc counter 11µM*, ELG1 genotoxic inconclusive, ELG1 DNA repair inconclusive and NPC1 promoter act inconclusive.
`COc1ccc(NC(=O)COC(=O)C2CCC2)cc1Cl` gave Rab9 promoter act -3%, FLuc counter 0%, ELG1 genotoxic 7%, ELG1 DNA repair 16% and NPC1 promoter act 1%.
Screening Cc1ccccc1NC(=O)c1ccc(-c2ccc(Cl)cc2Cl)o1 returned Rab9 promoter act 19%, FLuc counter 8.5µM*, ELG1 genotoxic 7%, ELG1 DNA repair -1%, SMN2 splice enh 0% and NPC1 promoter act 9%.
`COc1ccccc1OCCOCCOc1ccc(C)cc1Br` gave Rab9 promoter act -3%, FLuc counter -11%, ELG1 genotoxic 0%, ELG1 DNA repair 1%, SMN2 splice enh 5% and NPC1 promoter act -7%.
`O=C(COc1ccccc1)Nc1cccc(-c2ccc(N3CCOCC3)nn2)c1` gave Rab9 promoter act 1.3µM*, FLuc counter 1.9µM*, ELG1 genotoxic 2.3µM*, ELG1 DNA repair inconclusive and NPC1 promoter act 1.8µM*.
`C(=N\Nc1nc2ccccc2[nH]1)/c1ccccn1` gave Rab9 promoter act inconclusive, FLuc counter 0.34µM*, ELG1 genotoxic -24%, ELG1 DNA repair inconclusive and NPC1 promoter act inconclusive.
O=S(=O)(Nc1ccc2nc(-c3ccc(Br)o3)[nH]c2c1)c1ccccc1 was read as Rab9 promoter act 2.8µM*, FLuc counter 15µM*, ELG1 genotoxic 16%, ELG1 DNA repair inconclusive, SMN2 splice enh 9% and NPC1 promoter act 2.8µM*.
For CCN(CC)C(=O)c1cccc(NC(=O)c2cc(C3CC3)nc3c2cnn3C(C)C)c1 the results were Rab9 promoter act 0%, FLuc counter 4%, ELG1 genotoxic -8%, ELG1 DNA repair inconclusive and NPC1 promoter act 1%.
For Cc1nn2c(=O)cc(COC(=O)C(c3ccccc3)c3ccccc3)nc2s1 the results were FLuc counter -10%.
`CN(C)c1ccc(/C=N\NC(=S)SCN2C(=O)C3CCC(C)(C2=O)C3(C)C)cc1` (stereo not given) gave Rab9 promoter act 10%, FLuc counter 8.5µM*, ELG1 genotoxic 1%, ELG1 DNA repair inconclusive, SMN2 splice enh -8% and NPC1 promoter act 4%.
For CCN(CC)c1ccc2cc(C(C)=O)c(=O)oc2c1 the results were Rab9 promoter act 20%, FLuc counter inconclusive, ELG1 genotoxic inconclusive, ELG1 DNA repair inconclusive, SMN2 splice enh 4% and NPC1 promoter act 1%.
`CC(C(=O)OCC(=O)N(C)C1(C#N)CCCCC1)N1C(=O)c2ccccc2C1=O` (stereo not given) gave Rab9 promoter act 0%, FLuc counter 4%, ELG1 genotoxic 0%, ELG1 DNA repair 14% and NPC1 promoter act 4%.
